A selection: hits, their analogues and other compounds. The true share with any hit is near 4.7%.
PABP1 MLLE inh – blocks PAM2 peptide binding to the PABP1 MLLE domain; P11940; GST-MLLE / FITC-PAM2 fluorescence polarization; inhibition, % at 20 µM; hit rate 0.36% among 360,000; AID 588489; in the data active = inhibition above about 35%, passing the limit was not always enough;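 also: plate controls were DMSO wells with GST-MLLE for no effect and wells lacking GST-MLLE protein for full effect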
PABP polyA inh – PABP-poly(A) binding inhibition; P11940; PABP-poly(A) RNA binding, fluorescence polarization; inhibition, % at 35 µM; hit rate 1% among 290,000;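 also: calls also rest on retests at 20 µM and on dose response follow-up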
Efflux pump inh – blocks antifungal efflux pumps in multiplex yeast assay; S. cerevisiae Candida pump triplex, Nile Red efflux; inhibition, % at 10 µM; AID 485275; hit rate 0.44% among 330,000;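 active = plate passing quality check with inhibition over a set limit, or well fluorescence over plate mean plus 4 SD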;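 also: Nile Red retained in pooled yeast measured as flow cytometry median fluorescence; 0% = buffer negative control and 100% = Enniatin B positive control; higher means more Nile Red kept so more efflux inhibition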
eIF4H inh – inhibitors of RNA binding by human eIF4H. inhibition, % at 35 µM. hit rate 0.94% among 290,000. Q15056. eIF4H fluorescence polarization binding assay. AID 2012;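 also: calls also rest on retests at 20 µM and on dose response follow-up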
SUMO HTRF inh – blocks human SUMOylation mediated by UBC9; HTRF SUMOylation assay, SAE1/SAE2 + UBC9, in vitro; inhibition, % at 35 µM; hit rate 0.36% among 290,000; in the data active = inhibition above about 50%, passing the limit was not always enough
Target sequence (P63279 whole entry, looked up): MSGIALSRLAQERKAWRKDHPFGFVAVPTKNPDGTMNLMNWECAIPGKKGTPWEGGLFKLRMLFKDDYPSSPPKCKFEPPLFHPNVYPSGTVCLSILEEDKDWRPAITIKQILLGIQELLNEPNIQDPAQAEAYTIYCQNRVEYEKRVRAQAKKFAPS
ALR inh – blocks human ALR sulfhydryl oxidase activity; purified ALR, DTT oxidation, H2O2 HRP-luminol luminescence; P55789; inhibition, % (test concentration not listed); AID 485317; hit rate 3.8% among 290,000;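 active = mean replicate inhibition above about 79%, with every replicate also reaching it, limit read from the data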
Target sequence (P55789 whole entry, looked up): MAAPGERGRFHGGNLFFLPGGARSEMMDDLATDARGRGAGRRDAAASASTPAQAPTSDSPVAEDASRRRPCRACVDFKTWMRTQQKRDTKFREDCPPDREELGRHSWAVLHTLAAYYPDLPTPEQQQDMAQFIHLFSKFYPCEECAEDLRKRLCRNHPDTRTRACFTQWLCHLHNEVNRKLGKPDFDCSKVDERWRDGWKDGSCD
Numbers without * were called inactive; · = no result given. Unless noted, no rule for the calls is given here.

SMILES	PABP1 MLLE inh	PABP polyA inh	Efflux pump inh	eIF4H inh	SUMO HTRF inh	ALR inh
CCOC(=O)C1=CN(Cc2cccc(F)c2)S(=O)(=O)N(CC)C1c1ccccc1 (configuration not stated)	-30	·	1	·	·	·
O=c1[nH][nH]c(=O)c2c1[nH]c(=S)n2Cc1ccccc1	6	·	·	·	·	·
NC(=O)c1ncn([C@@H]2O[C@H](CNC(=O)[C@H](N)CSCc3ccccc3)[C@@H](O)[C@H]2O)n1	5	·	·	·	·	·
CCCCOc1ccc(C(=O)NCC(=O)N(C)CC(=O)Nc2ccc(N3CCOCC3)cc2)cc1	0	·	0	·	·	41
CCCCOc1ccc(C(=O)NCC(=O)NC2CCN(Cc3ccccc3)CC2)cc1	5	4	0	-3	-6	6
COc1ccc(Cn2c(N)c(C#N)c3nc4ccccc4nc32)cc1	-10	2	0	-11	33	-18
CCCC[n+]1c2ccccc2cc2ccccc21	-83	68*	0	14	-20	43
CC(=O)Oc1cc2oc(=O)cc(C)c2cc1Cl	1	56	0	-8	16	97*
CC(=O)c1c(C)oc(C)c1CSCc1ccc(C(=O)O)o1	31	3	0	47	10	97*
O=Nc1nc2ncccn2c1-c1ccccc1	-55	·	·	·	·	·
CCC(=O)NC(=S)Nc1ccc(S(=O)(=O)N2CCN(C)CC2)cc1	0	-9	0	-4	6	6
CCc1c(O)nc(SCC(=O)Nc2nc3ccccc3s2)n(-c2ccccc2)c1=O	22	0	0	-9	-5	96*
CCCCn1c(NC(C)CC)nc2c1c(=O)[nH]c(=O)n2C (configuration not stated)	-10	18	0	12	14	92*
CCOc1cc(C2C(C#N)=C(N)Oc3n[nH]c(-c4ccccc4)c32)ccc1O (configuration not stated)	2	-19	0	-22	-2	97*
COc1ccc(OC)c(NC(=O)C(C)OC(=O)c2cc3ccccc3[nH]2)c1 (configuration not stated)	-11	·	·	·	·	·
Cc1ccc2nc3c(cc(C#N)c(=O)n3-c3nccs3)c(=O)n2c1	2	104*	0	98*	27	-6
CCC1(c2ccc(Cl)cc2)NC(=O)N(CC(=O)NC2CCCC(C)C2C)C1=O (configuration not stated)	9	·	·	·	·	·
OC1(c2ccc(Br)cc2)CN(c2ccccc2)C2=[N+]1CCS2 (configuration not stated)	37*	7	0	-6	-10	·
CC(=O)OC[C@@H]1CN(Cc2ccccc2)C[C@H](n2cnc3c(NCC(C)C)ncnc32)O1	-12	·	·	·	·	·
NC(=S)NN=C1c2cc(S(=O)(=O)N3CCOCC3)ccc2-c2ccc(S(=O)(=O)N3CCOCC3)cc21	40*	0	0	2	-6	6
Cc1cc(C)cc(NC(=O)c2cccc(N3C(=O)C4C5C=CC(C5)C4C3=O)c2)c1 (configuration not stated)	-21	7	·	-6	-6	·
O=C(Cc1csc(N2CCOCC2)n1)N/N=C/c1ccc(O)c(O)c1O	31	5.3*	·	72	93*	·
O=c1cc(SCc2ccccc2)nc[nH]1	-1	·	·	·	·	·
COc1ccc(C(=O)CSc2nc(SC)ns2)cc1OC	-4	-6	0	8	-8	·
Cn1c(SCC(=O)NC2CC2)nnc1-c1cccs1	-7	0	0	2	11	0
CCC1(C)OC(=O)N2CCc3c(C)[nH]c4c(C)ccc(c34)C21C (configuration not stated)	6	-7	0	-3	-6	98*
CCOC(=O)C1CCCN(C(=O)c2[nH]c(C(F)(F)F)nc2-c2ccccc2)C1 (configuration not stated)	7	·	·	·	·	·
O=C(CSCc1nc2c(nnn2Cc2ccc(F)cc2)c(=O)[nH]1)Nc1cccc(C(F)(F)F)c1	14	20	0	15	5	96*
COc1cc(/C=N/NC(=O)c2nnn(-c3nonc3N)c2C(C)C)ccc1O	3	-7	0	-3	0	99*

Bioassay records as filed in PubChem.
